In PubChem BioAssay AID1508600 (Functional Genomics Laboratory (NCATS/FGL), 2020):
In all, about 53,000 sequences went through this assay and about 3,700 (7%) were called active.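 Rule for the calls: active = gene knockdowns whose robust z-score for IL-1 alpha signal is at least 2 or at most -2, so actives lie on both sides; inactive = the rest.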 Only a selection was taken, and actives are over-represented in it overall.

Experiment: Components of the Cytosolic LPS Sensing Pathway: Gene Identification via Genome-wide siRNA Screen;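 note: robust z of the log signal after scaling to non-targeting control siRNA wells of the plate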
Settings: RAW264.7 macrophages, IL-1a HTRF, actives lie on both sides, screened at 100 nM (by protocol), cells primed 5 h with Pam3CSK4 first
Outline: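 Knockdown: 100 nM siRNA, 48h, RAW264.7. Stimulation: Pam3CSK4 5 h, then LipidA via TransIT-TKO 24 h. Output: supernatant IL-1a HTRF, negative-control-normalized, log robust z-score; viability by CellTiter-Glo.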

Sequence	z-score
CGAUGAGCUAAGAGAGUCCTT against Cand2	3.09 (active)
GGUACCUGAGGUAGAAAAGTT against Pnma3	-2.5 (active)
CGAAGGUACUAUGUAUUUUTT against Tbce	-0.12 (inactive)
CCUUUUUUUGGUAACUCGUTT against Sox11	-0.0308 (inactive)
CCAUGUUCGGACGUGGUCUTT against Shkbp1	-1.17 (inactive)
CCAUUGUCACUCCUAGUGUTT against Olfr1361	1.03 (inactive)
GGGAGAUCUCUCACAGAUCTT against Gja10	1.41 (inactive)
GGUGUAAGAACUUCAAGUUTT against Tlr9	0.199 (inactive)
GGAAGUAAUCAAUUUGGUGTT against Epm2aip1	1.36 (inactive)
GGAUCACACUAGUAUUUUCTT against Sertad2	-0.923 (inactive)
GGAGCAUUGCCUUUUAAAGTT against Psph	-0.474 (inactive)
CCGAAGUCAAUGAAGCUCUTT against Gcsh	-2.13 (active)
CCUAGAGCUUUUCAGAAUATT against Rsl1d1	0.4 (inactive)
GGCAUUGUUUUCAUUGUGGTT against Cldn7	-0.0872 (inactive)
GGAAGAAGCAGCAAGAAGATT against Ttc39b	-2.16 (active)
GCCGAGUGAAUGAAAGGACTT against Ppp1r32	-0.758 (inactive)
GGUAACCAUGAUGAUGACATT against Tmem38b	-2.05 (active)
GGCCAGAACCACCAAAGAATT against Zc2hc1a	-0.753 (inactive)
CCUAUGUUUUAGCAAGCAGTT against Acyp2	0.758 (inactive)
GGGUAAGAGUUACAGAAUATT against Serpinb8	-0.0947 (inactive)
GGAGCUGUAUGACCAUGCCTT against Rab25	-2.03 (active)
GCAAAACUUGACUACCGCCTT against Bzw1	2.08 (active)

Sequence	z-score
GGAGUAGGAACAAAAAUUGTT against Polb	-0.153 (inactive)
GGUGAAGAGUUCAAACAUCTT against Atp9a	1.29 (inactive)
GCACUCAUUGCCAGGGUCATT against Pycard	-2.54 (active)
GGUUCUGGCUGGAAUCUACTT against Gnl1	-0.987 (inactive)
GCAUCGUGUGCAAGAUCCUTT against Atp4b	2.74 (active)
GGUAACAAACUACAUUUGCTT against Pcdhb16	2.7 (active)
GGCUGUUAUCCAGAGAGAUTT against Nim1k	0.177 (inactive)
GGAGGAUGAGAUGAUGCCATT against Sez6l2	-2.19 (active)
GGUCCUUAAGUCCUUUGACTT against Cdr1os	0.894 (inactive)
CCAGACGCGUAACUGCUACTT against Cox6b2	3.26 (active)
GCUUUGAUGGAUUCUAAUCTT against Htt	1.09 (inactive)
GGAACUGUUUGACAGUGAGTT against Pex19	-0.811 (inactive)
GCUUUUGCCCGAUGGAUUUTT against Plpp3	0.136 (inactive)
GCCUAUGCUCAACUUCUCGTT against Thap4	-3.31 (active)
CUCCUUGUCUACCUGAAUATT against Vmn1r213	-1.44 (inactive)
GGAAAUUGCUCAGGAGUUUTT against Anxa5	-1.26 (inactive)
GGAGCAUCUCUCCAGAUUGTT against Igsf9	0.567 (inactive)
GGAAGGAAAACCUUUCAACTT against Cyp2j6	0.975 (inactive)
GGGUAACAGAUGAAGGGUCTT against Synpo2l	2.48 (active)
GGUAGAAUGUGUGAUACCCTT against Rogdi	0.205 (inactive)
GGGAAAUGAGUUUCUACCGTT against Ebna1bp2	-0.891 (inactive)
GGAUAUGUCGGAAAAAGCCTT against Cfh	0.271 (inactive)

Sequence	z-score
GGAGAACAUAAUGAAAUCUTT against Fam50a	-0.0744 (inactive)
CCCUUUCCUAUGCAUUUGCTT against Olfr851	0.97 (inactive)
GGAUUUCUACAGGGUGUAUTT against Trim8	-1.19 (inactive)
GCCCUGGCAUGCUAACAAATT against Prpf3	-0.749 (inactive)
GGAAAUGGAUCCAGAAUAUTT against Smarca1	-1.12 (inactive)
CCCUUACAACUCAAGUAUCTT against Lrig3	2.1 (active)
GGAUACUUUAUGGUAUUUCTT against 9130023H24Rik	1.45 (inactive)
GGUUGACCCACUGAAAAUUTT against Marveld1	-0.112 (inactive)
GCCAUUCUAGGAACUCUGATT against Thrap3	-1.3 (inactive)
GGGUUCAAGAGAUGGGAAUTT against Efna5	0.453 (inactive)
GGUUUUGGUUUUGUGGAAUTT against Srsf5	1.45 (inactive)
GAGCUUCUGGCUGAGAUAATT against Espn	-0.388 (inactive)
GGUAAACAUGUCUAUGACUTT against Fpr-rs7	-2.09 (active)
GGCCUACCACCUUCAGAAGTT against Rpl37	2.01 (active)
GCACAUUCAGAUGAGGACUTT against Rnf6	-1.05 (inactive)
GGCAAAAGCACUGAAGAGATT against Ar	-0.63 (inactive)
GGUUCCAACAAUUGUAAAGTT against Chl1	-0.00378 (inactive)
GAUGGAUCGAACUCUGCACTT against Stard10	-0.957 (inactive)
GCGAUAAGCAGAAUGGCAGTT against 8030462N17Rik	-0.9 (inactive)
CCUUUCUUGUGUUUACAGGTT against P2ry6	-0.347 (inactive)
CUCCUCAGUCAACAAGAACTT against Hoxc11	0.176 (inactive)
GGAAAAUCUGGAGUUCUUCTT against Npas1	1.3 (inactive)

Sequence	z-score
GCAAUUACCAGUAUGCUACTT against Tbx19	0.914 (inactive)
GGAACAAGAGAGGACAAGUTT against Papss2	0.555 (inactive)
GGCAAAUGAGAAACAGCAATT against Cxcl16	-2.23 (active)
GCACUGGAAUCAAACCAUCTT against Ppp2r5b	0.444 (inactive)
GGAGCUGAAUGUCUGUAGCTT against Mzt2	-1.31 (inactive)
GCUAUGUCAACAGUAACAUTT against Mmel1	-0.683 (inactive)
CCAAGACUGUGACAAGUUUTT against Ctsz	-0.557 (inactive)
GGCGUGUCUUGAUAGAAAUTT against Tesmin	0.652 (inactive)
GGUAAAACAGAGGAGUCGGTT against Scaf1	-0.444 (inactive)
GGCGAAAAAGAACUUCUCCTT against Prrx1	-2.17 (active)
GCACCUUUGAAUGUGAAGUTT against Ccl2	-0.408 (inactive)
GCUACAGUUUGUGGGUGACTT against Zmynd15	0.11 (inactive)
GCAGACAGAGUUUUAACGUTT against Fancl	-0.381 (inactive)
CCAAGAAAUUGCACUGGGATT against A130050O07Rik	0.781 (inactive)
GGGCAAACCAGUUAGCAGATT against Atxn2	0.278 (inactive)
GGACGUGACCAUGAUGUCUTT against Oacyl	-3.46 (active)
GGACCAACGUGCAGAAAUGTT against Metrn	-0.702 (inactive)
CGGAGAGGAUUUCAUCGAATT against Azgp1	0.0877 (inactive)
GGCCGCCAUUUUGGCAAGATT against Fbxo27	3.41 (active)
GGCCAUCUUUGACAGUGCUTT against Dnah1	1.11 (inactive)
GCACAGUUAGCAUUGCUCCTT against Hoxc10	-1.48 (inactive)
CCCUAUUGUCAAUAUUCUATT against Nr1h5	0.492 (inactive)

Sequence	z-score
GGGUCAGCCAAAGGAAAAUTT against Nlrc3	-0.193 (inactive)
GAAGGUGAAGUGCAGGAAGTT against Fxyd7	-0.081 (inactive)
GGAUAUGCUGUGAAGUAUUTT against Plekhf2	1.68 (inactive)
GGCCUUGUACUUACACAAGTT against Rspo1	0.398 (inactive)
CCAAGAUUCUCCUGAAUUATT against Plod2	-0.183 (inactive)
CGGAAGGAAGUGCCUAAACTT against Rcc2	0.668 (inactive)
GGCAUAUGCCAGUAUCGGUTT against Defb8	-0.595 (inactive)
GGAGAUCUGUGAUGAGGUGTT against Nudt22	2.07 (active)
GCUAUCUCGGUGUCAACUUTT against Aqp7	-1.26 (inactive)
GCUGGCUUUAAAAAUAUCUTT against Nt5dc3	0.174 (inactive)
GGAGAAUUGUUUUUACCAGTT against Bbox1	0.13 (inactive)
GGCAGAGAGUCUACAUAUGTT against Bcar3	-0.272 (inactive)
GGAUCAUCAACCAUCUAAUTT against Srsf7	-1.11 (inactive)
GGAAGAAACAUGUAUCAUGTT against Tff1	0.556 (inactive)
GGAUGUCUUUGUUCACCAGTT against Ybx2	-0.267 (inactive)
GGAGUUGACCACACUGCUUTT against Smtn	-1.09 (inactive)
CGGAGUUGGGAUUUACCAGTT against Pdia5	-0.594 (inactive)
GGCCUACCUAUAGAAAUGATT against Pgap1	0.208 (inactive)
GCUCAAAUUGAGUCCUUAUTT against Ccdc122	-0.548 (inactive)
